Shown are actives, neighbours in structure and some others; about 3.1% of the full set was active somewhere.
VDR inh: Inhibitors of the vitamin D receptor (VDR): qHTS; Vitamin D3 receptor (Homo sapiens), P11473; VDR-SRC2-3 peptide fluorescence polarization, 2 h; Potency, µM, for inactives: max response, negative = inhibition, actives largely listed as inhibitors; 400,000 compounds, 0.93% hits; further: on the % scale 0 is the no-effect control and ±100 the full control effect
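FP read-out; VDR + SRC2-3 coactivator peptide; 23 nl compound by pintool; 2 h RT incubation; reagents held at 4 deg C, protected from light.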
PLK1 PBD inh: qHTS for Inhibitors of PLK1-PDB (polo-like kinase 1 - polo-box domain): Primary Screen; Serine/threonine-protein kinase PLK1 (Homo sapiens), P53350; 360,000 compounds, 2.8% hits; Plk1 PBD binding of FITC phosphopeptide, fluorescence polarization; AID 720504, 2013; Potency, µM, for the others: max response, negative = inhibition, actives largely listed as inhibitors; further: series mostly up to about 57 µM; on the % scale 0 is the no-effect control and ±100 the full control effect; nearly all actives have a fitted effect of over 65% in size
TDP1 inh: qHTS Assay for Inhibitors of Tyrosyl-DNA Phosphodiesterase (TDP1) | recombinant TDP1, AlphaScreen DNA substrate cleavage | Potency, µM (series often up to 130 µM), for the others: at the highest dose activity change, negative = inhibition, usual class: inhibitors | 350,000 compounds, 0.28% hits; further: on the % scale 0 is the no-effect control and ±100 the full control effect; nearly all actives have a fitted effect of over 40% in size
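Signal: AlphaScreen proximity between streptavidin donor and anti-FITC acceptor beads on intact substrate. Reaction: Tdp1 1 nM, substrate 15 nM final, 5 min RT after 15 min compound preincubation.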
Pin1 inh: qHTS Assay to Find Inhibitors of Pin1; Pin1 FP peptide displacement, HiFluor488, 10 min; AID 504891, 2011; 390,000 compounds, 0.009% hits; Potency, µM (titrated, usually from 115 µM), without a hit: at the top dose activity, negative = inhibition, hits mostly inhibitors; active means well fitted inhibition curve with a large enough effect in the polarisation, with a control signal flat, not every such curve was filed as active; inconclusive means small, poorly fitted or top-dose-only effect, or effect the other way, or a change in a side signal; inactive means no such curve, though single readings can be large or run the other way; the % refers to the polarisation; further: on the % scale 0 is the no-effect control and ±100 the full control effect
Target sequence (Q13526 whole entry, looked up): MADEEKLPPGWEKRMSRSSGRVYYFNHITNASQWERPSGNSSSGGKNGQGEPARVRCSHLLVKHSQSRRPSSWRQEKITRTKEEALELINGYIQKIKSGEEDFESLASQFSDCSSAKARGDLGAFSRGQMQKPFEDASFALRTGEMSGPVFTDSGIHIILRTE
Tb PFK inh: qHTS Assay to Find Inhibitors of T. brucei phosphofructokinase. T. brucei PFK, ADP-Glo luminescence. Potency, µM (highest dose often 57.5 µM), for inactives: at the top dose activity, negative = inhibition, actives largely listed as inhibitors. 330,000 compounds, 0.17% hits;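 further: 0% = uninhibited 1x PFK enzyme wells and -100% = no-enzyme wells; nearly all actives have a fitted effect of over 60% in size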
Target sequence (O15648 whole entry, looked up): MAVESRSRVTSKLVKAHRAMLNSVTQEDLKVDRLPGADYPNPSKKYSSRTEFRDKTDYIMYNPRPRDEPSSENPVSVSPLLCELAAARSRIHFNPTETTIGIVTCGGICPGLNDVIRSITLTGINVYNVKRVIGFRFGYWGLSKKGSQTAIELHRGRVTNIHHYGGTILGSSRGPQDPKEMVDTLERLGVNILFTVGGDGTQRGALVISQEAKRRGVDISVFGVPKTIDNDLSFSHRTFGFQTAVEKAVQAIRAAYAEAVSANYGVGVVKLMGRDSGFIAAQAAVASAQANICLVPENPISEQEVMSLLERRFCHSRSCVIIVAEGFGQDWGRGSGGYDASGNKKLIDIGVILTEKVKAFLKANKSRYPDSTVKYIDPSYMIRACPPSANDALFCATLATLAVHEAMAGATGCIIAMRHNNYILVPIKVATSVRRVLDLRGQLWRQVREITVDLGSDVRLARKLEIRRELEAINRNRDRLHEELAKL
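1.25 nM PFK with 0.5 mM F6P and 0.1 mM ATP in 0.1 M TEA pH 8.0, 5 mM MgCl2, incubated 45 min at room temperature; ADP measured by ADP-Glo luminescence; compounds titrated up to 57 uM.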
ASM inhibitor: Inhibitors of Secretory Acid Sphingomyelinase (S-ASM): qHTS; 340,000 compounds, 0.006% hits; AID 504937, 2011; placental ASM, HMU-PC fluorogenic substrate, 60 min; Sphingomyelin phosphodiesterase (Homo sapiens), P17405; Potency, µM (titrated, usually from 57.5 µM), for the others: at the highest dose activity change, negative = inhibition, most hits filed as inhibitors
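qHTS format. ASM enzyme prepared from human placenta hydrolyses the fluorogenic substrate HMU-PC0 (9 uM final) over 60 min at 37 °C after a 10 min compound preincubation.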
TbPYK confirm: qHTS of Trypanosoma Brucei Inhibitors: Confirmatory Assay for Cherry-picked Compounds. AID 720569, 2013. 890 compounds, 67% hits. recombinant TbPYK, Kinase-Glo ATP luminescence. shares compounds with PLK1 PBD inh. Potency, µM (series often up to 76.9 µM), inactives show at the highest dose activity change, negative = inhibition, usual class: inhibitors; further: on the % scale 0 is the no-effect control and ±100 the full control effect; nearly all actives have a fitted effect of over 70% in size
TbPYK ADP-Glo: qHTS of Trypanosoma Brucei Inhibitors: Orthogonal Assay for Cherry-picked Compounds. AID 720584, 2013. recombinant TbPYK, ADP-Glo luminescence, 60 min. 890 compounds, 62% hits. shares compounds with PLK1 PBD inh. Potency, µM (doses to about 76.9 µM), for the others: at the top dose activity change, negative = inhibition, most hits filed as inhibitors; further: on the % scale 0 is the no-effect control and ±100 the full control effect; nearly all actives have a fitted effect of over 75% in size
The depositor's hits bear a star; i = inactive; u = inconclusive; x = no result shown; [ ] = remark or other dose. Unless noted, the call rests on the fitted dose curve; in most records, active means well fitted curve in the direction sought with a large enough effect; inconclusive means small, poorly fitted or top-dose-only effect, or another doubt; inactive means no such curve, though single readings can be large; an effect the other way counts as inactive or inconclusive. Potency means the concentration at half of the fitted maximal effect.

SMILES	VDR inh	PLK1 PBD inh	TDP1 inh	Pin1 inh	Tb PFK inh	ASM inhibitor	TbPYK confirm	TbPYK ADP-Glo
O=C(O)c1ccc(CNc2ncnc3nc[nH]c23)cc1	-27%	x	0%	-2%	x	x	x	x
CCc1cc2c(cc3c(=O)n(CC(=O)NC4CCC(C)CC4)ncn32)s1 (stereo not drawn)	9%	x	-2%	0%	x	x	x	x
Oc1cccc(/C=N/N2CCCCC2)c1O	-3%	5%	x	-1%	3%	3%	x	x
O=C(CSc1cn[nH]n1)Nc1cccc(C(=O)O)c1	45µM*	4.2µM*	5%	-11%	-1%	2%	14µM*	35µM*
CCc1noc(-c2ccc(N3CCC(C)CC3)c([N+](=O)[O-])c2)n1	2%	x	6%	49%	x	x	x	x
Cc1ccc(/C=C/C(=O)N2CC(C)CC(C)C2)o1 (stereo not drawn)	u	27µM*	7%	0%	-19%	0%	u	32µM*
Cc1ccc(C(CC(=O)Nc2cc(C)cc(C)c2)N2Cc3ccccc3C2=O)cc1 (stereo not drawn)	-6%	x	6%	13%	x	x	x	x
Cc1cc(C)cc(-n2c(SCC(=O)Nc3ccccc3)nc3c(oc4ccccc43)c2=O)c1	-7%	x	3%	40%	x	x	x	x
O=C(NCCc1nc2ccccc2n1CCCOc1ccc2ccccc2c1)C1CCCCC1	-17%	x	0%	u	x	x	x	x
COc1ccc(-n2nnnc2Sc2ccc(S(=O)(=O)N3CCOCC3)cn2)cc1	u	9.5µM*	8%	2%	0%	1%	14µM*	18µM*
CCN(C(=O)c1cc2c(=O)n(CC)c3ccccc3c2s1)c1cccc(C(F)(F)F)c1	-12%	x	7%	-20%	x	x	x	x
Cc1ccc(S(=O)(=O)c2cc(Nc3ccccc3)ccc2O)cc1	-10%	-30%	11%	-23%	5%	3%	x	x
N#C/C(=C\c1ccc(C(=O)O)cc1)c1ccccn1	-9%	-7%	-1%	-8%	0%	2%	u	2%
O=C(Nc1ccccc1O)c1ccc([N+](=O)[O-])cc1	-8%	-2%	3%	-2%	0%	5%	x	x
CCCCCCCCNCCS(=O)(=O)NCc1ccccc1	-14%	-4%	x	-1%	x	-2%	x	x
Cc1oc2cc3oc(=O)c(CC(=O)O)c(C)c3cc2c1-c1ccccc1	-4%	-18%	x	u	1%	119%	x	x
CCCC(=O)NC1=C(Cl)C(=O)c2ccccc2C1=O	7.9µM*	3µM*	x	-8%	x	0%	7.1µM*	7.1µM*
CCOC(=O)C1CCCN(C(=O)c2ccc(-c3ccc([N+](=O)[O-])cc3)o2)C1 (stereo not drawn)	u	30µM*	x	-1%	0%	x	u	u
CCN1CCC2(CC1)N=C(c1ccc(F)cc1)C(=S)N2C(=O)c1ccc(C(C)(C)C)cc1	79µM*	9.5µM*	-3%	0%	-19%	0%	13µM*	18µM*
Cc1cccn2c(=O)c(/C=C(\C#N)C(=O)NC3CCS(=O)(=O)C3)c(N3CCC(C(N)=O)CC3)nc12 (stereo not drawn)	-13%	-4%	6%	0%	0%	i	x	x
N#Cc1cc2c(nc1SCC(=O)N1CCCCC1)CCCCC2	u	27µM*	3%	1%	x	-1%	13µM*	13µM*
Fc1cccc(/C=N/Nc2nccnc2Cl)c1	-12%	-22%	5%	0%	-12%	10%	u	0%
O=C(c1ccc2ncsc2c1)N1CCCCC1	-10%	1%	4%	-3%	23%	5%	u	u
CCOc1ccccc1N1C(=O)CC(Sc2n[nH]c(-c3ccccc3)n2)C1=O (stereo not drawn)	-11%	7.5µM*	9%	4%	7%	5%	7.1µM*	13µM*
CC1(C)CC(=O)C(=Cc2cn(-c3ccccc3)nc2-c2ccccc2)C(=O)C1	u	1.2µM*	x	-3%	x	-2%	10µM*	u
SMILES	VDR inh	PLK1 PBD inh	TDP1 inh	Pin1 inh	Tb PFK inh	ASM inhibitor	TbPYK confirm	TbPYK ADP-Glo
COc1ccc(C=C2CCc3ccccc3C2=O)cc1	x	4%	x	x	x	x	25µM*	12%
CN=c1nc(-c2ccccc2)n(-c2ccccc2)s1	50µM*	3µM*	14%	1%	-7%	-3%	0.89µM*	1.8µM*
CC(C)Oc1ccc(CNC(=O)CN2C(=O)CCn3nc(-c4cn(C)c5ccccc45)cc32)cc1	19%	x	7%	u	x	x	x	x
COc1cc(NC(=O)C2=CC(c3ccc(F)cc3)=NS(=O)(=O)N2C)cc(OC)c1OC	9%	x	9%	-1%	x	x	x	x
CCCCOc1ccc(S(=O)(=O)Nc2cccc(-c3ccc(N4CCOCC4)nn3)c2)cc1	0%	x	5%	23%	x	x	x	x
O=C(O)c1ccccc1-c1ccc(C=c2sc3nc4cc(Br)cnc4n3c2=O)o1	x	u	x	x	x	x	14µM*	16µM*
Cc1ccc(Cn2c(SCCN3CCCCC3)nc3c2c(=O)[nH]c(=O)n3C)cc1	89µM*	7.5µM*	0%	2%	u	2%	16µM*	11µM*
Cc1nn(C)c(Sc2ccccc2N)c1[N+](=O)[O-]	u	13µM*	3%	-4%	-20%	1%	13µM*	13µM*
CCOC(=O)c1ccc2c(c1)C1C=CCC1C(C(=O)OCC)N2 (stereo not drawn)	-3%	-17%	x	-19%	-3%	50%	-27%	-16%
Cc1nnc(N=c2ssnc2Cl)o1	u	1.7µM*	-4%	-15%	u	-3%	4.5µM*	5µM*
COc1ccc(/C=C\C(=O)Nc2ccccc2C(=O)O)cc1OC	x	x	-4%[56.1 µM]	x	x	x	x	x
CSc1ccc(CCNC(=O)C(C)n2nc(C)c3sc4ccccc4c3c2=O)cc1 (stereo not drawn)	9%	x	3%	10%	x	x	x	x
Cc1cnc(NC(=O)CCNC(=O)c2ccccc2Cl)s1	2%	-5%	0%	3%	-7%	0%	x	x
